{
  "source": "PubChem BioAssay (NCATS)",
  "key": {"[1]": {"target": "Fructose-bisphosphate aldolase (Giardia intestinalis (strain ATCC 50803 / WB clone C6)) (UniProt A8B2U2)", "sequence (A8B2U2 whole entry, looked up)": "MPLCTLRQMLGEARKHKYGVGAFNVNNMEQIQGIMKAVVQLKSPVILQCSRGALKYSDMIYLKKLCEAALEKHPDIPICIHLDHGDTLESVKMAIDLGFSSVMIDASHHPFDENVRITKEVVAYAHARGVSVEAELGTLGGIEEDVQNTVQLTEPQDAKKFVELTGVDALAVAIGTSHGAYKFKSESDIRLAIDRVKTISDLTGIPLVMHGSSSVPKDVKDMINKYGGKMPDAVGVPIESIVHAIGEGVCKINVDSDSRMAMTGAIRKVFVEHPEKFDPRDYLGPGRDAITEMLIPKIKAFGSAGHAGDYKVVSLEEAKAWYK", "assay": "qHTS Assay for Inhibitors of Fructose-1,6-bisphosphate Aldolase from Giardia Lamblia: Primary screen confirmation (AID 2787);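 note: aldolase product measured through coupled diaphorase step turning resazurin into fluorescent resorufin; series mostly up to about 58 µM; nearly all actives have a fitted effect of over 45% in size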", "how_it_was_run": "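Confirmation of primary hits by qHTS up to 57.5 uM final compound. Enzyme at 40 nM with 30 uM ZnCl2, 10 min RT pre-incubation, then substrate/coupling/resorufin-forming detection mix for 20 min before fluorescence read at 525/598 nm.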"}, "[2]": {"target": "Fructose-bisphosphate aldolase A (Oryctolagus cuniculus) (UniProt P00883)", "sequence (P00883 whole entry, looked up)": "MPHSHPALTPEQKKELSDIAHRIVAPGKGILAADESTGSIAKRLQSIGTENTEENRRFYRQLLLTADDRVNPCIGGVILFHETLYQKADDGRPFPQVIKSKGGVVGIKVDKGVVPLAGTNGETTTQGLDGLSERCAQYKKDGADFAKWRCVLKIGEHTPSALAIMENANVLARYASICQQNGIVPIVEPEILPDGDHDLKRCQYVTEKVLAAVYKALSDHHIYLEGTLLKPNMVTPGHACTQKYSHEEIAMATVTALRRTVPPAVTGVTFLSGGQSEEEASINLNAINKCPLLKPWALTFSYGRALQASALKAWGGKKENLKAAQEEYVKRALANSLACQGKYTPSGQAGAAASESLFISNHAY", "assay": "qHTS Assay for Inhibitors of Fructose-1,6-bisphosphate Aldolase from Giardia Lamblia: Rabbit FBPA Selectivity (AID 2794); note: nearly all actives have a fitted effect of over 60% in size", "how_it_was_run": "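Selectivity was assessed on rabbit Class I enzyme by qHTS. Product formation was detected by AmpLite Red fluorescence (525/598 nm) after a 20 min RT reaction started with substrate, following 10 min compound preincubation at up to 57.5 uM final.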"}, "[3]": {"assay": "qHTS Assay for Inhibitors of Fructose-1,6-bisphosphate Aldolase from Giardia Lamblia: Coupling assay counterscreen confirmation (AID 2795); note: nearly all actives have a fitted effect of over 55% in size", "how_it_was_run": "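Compounds at up to 57.5 uM final tested against the coupling enzymes and resorufin-type fluorescent detection only, aldolase omitted. Ex 525 nm/em 598 nm read after 10 min enzyme-compound and 20 min substrate incubations, room temperature.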"}},
  "note": "The list shows a part of the results. Records with an inconclusive call do not appear. Values without a mark were called inactive. Active and inactive are the calls of the source. Calls come from the whole dose curve; as a rule, active = well fitted inhibition curve with a large enough effect; inconclusive = small, poorly fitted or top-dose-only effect; inactive = flat fitted curve, though single readings scatter.",
  "data": [
    {"smiles": "O=C(NC(=S)Nc1ncccn1)c1ccccc1Br", "values": [
      {"measurement": "outcome", "setting": "[1]", "result": "inactive"},
      {"measurement": "outcome", "setting": "[2]", "result": "inactive"}
    ]},
    {"smiles": "COc1ccccc1CN1CCN(Cc2cc(OC)c(OC)cc2OC)CC1", "values": [
      {"measurement": "outcome", "setting": "[1]", "result": "inactive"},
      {"measurement": "outcome", "setting": "[2]", "result": "inactive"},
      {"measurement": "outcome", "setting": "[3]", "result": "inactive"}
    ]}
  ]
}
